Experimental data: the supplement of paper PMC9262897, “Low-cost anti-mycobacterial drug discovery using engineered E. coli” (Nature Communications, 2022)
Where a name gives a salt, the structure may show the parent alone. ± gives the standard deviation of the averaged measurements.

Tests used:
Test in all cases: growth (OD600 after 10 h); higher = more growth (less inhibition)
[1] = system: E. coli TESEC Alr+ wild-type control; conditions: compound 0.1 mM; raw OD600 reference: median of DMSO wells 0.241, cell-free background 0.041
Protocol: (§1)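 TESEC Mtb Alr E. coli, or the Alr+ wild-type control, in 384-well plates with Prestwick library compounds at 0.1 mM and 1% DMSO, across arabinose induction levels of 1E3 to 1E7 nM. Growth is read as OD600 after 10 h at 37 °C in triplicate biological replicates.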

[2] = system: E. coli TESEC Mtb Alr; conditions: compound 0.1 mM
Protocol: as §1

[3] = system: E. coli TESEC Mtb Asd; conditions: compound 0.1 mM
Protocol: (§2)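 TESEC E. coli strains in which the native enzyme is deleted and replaced by arabinose-inducible Mtb Asd, DapB, CysH or TrpD, each grown in its selective medium. Strains were screened against the Prestwick library at 0.1 mM and 1% DMSO in 384-well format at low and high arabinose induction. Growth is read as OD600 after 10 h in triplicate.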

[4] = system: E. coli TESEC Mtb DapB; conditions: compound 0.1 mM
Protocol: as §2

[5] = system: E. coli TESEC Mtb Alr; conditions: compound 0.1 mM; remark: listed apart in the source
Protocol: (§3)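 TESEC Mtb Alr E. coli (ΔaraC ΔtolC ΔentC Δalr ΔdadX, arabinose-inducible Mtb Alr) or the Alr+ wild-type control strain, grown in defined M9-fructose medium without D-alanine in 96-well plates with Prestwick library compounds at 0.1 mM and 1% DMSO. Low Alr induction is 0.1 µM arabinose and high induction is 10 mM arabinose.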

[6] = system: E. coli TESEC Alr+ wild-type control; conditions: compound 0.1 mM; raw OD600 reference: median of DMSO wells 0.49, cell-free background 0.052
Protocol: as §3

[7] = arabinose 1000 nM, raw OD600 reference: median of DMSO wells 0.294, cell-free background 0.041
[8] = arabinose 10000 nM, raw OD600 reference: median of DMSO wells 0.264, cell-free background 0.041
[9] = arabinose 100000 nM, raw OD600 reference: median of DMSO wells 0.201, cell-free background 0.041
[10] = arabinose 1000000 nM, raw OD600 reference: median of DMSO wells 0.193, cell-free background 0.041
[11] = arabinose 10000000 nM, raw OD600 reference: median of DMSO wells 0.146, cell-free background 0.041
[12] = arabinose induction (level): High, raw OD600 reference: median of DMSO wells 0.331, cell-free background 0.041
[13] = arabinose induction (level): Low, raw OD600 reference: median of DMSO wells 0.417, cell-free background 0.041
[14] = arabinose induction (level): High, raw OD600 reference: median of DMSO wells […], cell-free background 0.041
[15] = arabinose induction (level): Low, raw OD600 reference: median of DMSO wells 0.227, cell-free background 0.041
[16] = arabinose 100 nM, raw OD600 reference: median of DMSO wells 0.413, cell-free background 0.052
[17] = arabinose 10000000 nM, raw OD600 reference: median of DMSO wells […], cell-free background 0.052

Compound | growth [1] | growth [2, 7] | growth [2, 8] | growth [2, 9] | growth [2, 10] | growth [2, 11] | growth [3, 12] | growth [3, 13] | growth [4, 14] | growth [4, 15] | growth [5, 16] | growth [5, 17] | growth [6]
CNCC(O)c1ccc(O)cc1 (racemic) [(+,-)-Synephrine] | 0.239 ± 0.0073 | 0.2963 ± 0.00035 | 0.267 ± 0.01 | 0.175 ± 0.012 | 0.198 ± 0.012 | 0.141 ± 0.0004 | 0.222 ± 0.018 | 0.322 ± 0.076 | 0.227 ± 0.021 | 0.232 ± 0.042 | 0.4195 ± 0.0029 | 0.325 ± 0.027 | –
CC(O)(CS(=O)(=O)c1ccc(F)cc1)C(=O)Nc1ccc(C#N)c(C(F)(F)F)c1 (stereo not given) [Bicalutamide] | 0.154 ± 0.0054 | 0.2 ± 0.0073 | 0.306 ± 0.018 | 0.1769 ± 0.0014 | 0.108 ± 0.0031 | 0.15 ± 0.0023 | 0.216 ± 0.027 | 0.253 ± 0.017 | 0.196 ± 0.015 | 0.236 ± 0.021 | 0.397 ± 0.018 | 0.232 ± 0.054 | –
O=C(CCCN1CCC(n2c(=O)[nH]c3ccccc32)CC1)c1ccc(F)cc1 [Benperidol] | 0.181 ± 0.0021 | 0.269 ± 0.0074 | 0.263 ± 0.0054 | 0.179 ± 0.036 | 0.135 ± 0.0025 | 0.149 ± 0.0063 | 0.357 ± 0.062 | 0.434 ± 0.086 | 0.187 ± 0.026 | 0.21 ± 0.0039 | 0.411 ± 0.016 | 0.26 ± 0.02 | 0.407 ± 0.02
CN(C)[C@@H]1C(=O)C(C(N)=O)=C(O)[C@@]2(O)C(=O)C3=C(O)c4c(O)ccc(Cl)c4[C@@](C)(O)[C@H]3C[C@@H]12 [Chlortetracycline hydrochloride] | 0.03933 ± 0.00031 | 0.0417 ± 0.0029 | 0.04 ± 0.00072 | 0.0444 ± 0.0038 | 0.0402 ± 0.0018 | 0.0405 ± 0.0011 | 0.0499 ± 0.0023 | 0.0479 ± 0.00061 | 0.0465 ± 0.0014 | 0.0507 ± 0.0031 | 0.0524 ± 0.00066 | 0.0506 ± 0.00035 | 0.0491 ± 0.00036
O=[N+]([O-])O[C@@H]1CO[C@H]2[C@@H]1OC[C@@H]2O [Isosorbide mononitrate] | 0.24 ± 0.0084 | 0.292 ± 0.0083 | 0.261 ± 0.018 | 0.198 ± 0.035 | 0.209 ± 0.018 | 0.136 ± 0.0044 | 0.255 ± 0.084 | 0.345 ± 0.017 | 0.176 ± 0.0055 | 0.216 ± 0.03 | 0.4231 ± 0.0041 | 0.324 ± 0.012 | –
O=c1[nH]c2ccccc2n1CCCN1CCC(n2c(=O)[nH]c3cc(Cl)ccc32)CC1 [Domperidone] | 0.129 ± 0.0039 | 0.183 ± 0.0075 | 0.214 ± 0.015 | 0.149 ± 0.0082 | 0.09803 ± 0.00075 | 0.124 ± 0.0039 | 0.1177 ± 0.0011 | 0.176 ± 0.018 | 0.137 ± 0.005 | 0.152 ± 0.0037 | 0.41 ± 0.0087 | 0.246 ± 0.0035 | 0.406 ± 0.011
c1ccc2c(c1)OCC(C1=NCCN1)O2 (stereo not given) [Idazoxan hydrochloride] | 0.23 ± 0.013 | 0.281 ± 0.02 | 0.27 ± 0.0069 | 0.188 ± 0.0024 | 0.192 ± 0.0045 | 0.141 ± 0.0099 | 0.373 ± 0.039 | 0.379 ± 0.019 | 0.183 ± 0.017 | 0.228 ± 0.021 | 0.401 ± 0.014 | 0.315 ± 0.0098 | –
CN[C@@H]1[C@@H](O)[C@@H](O[C@@H]2[C@@H](O)[C@H](O[C@H]3O[C@H](CN)CC[C@H]3N)[C@@H](N)C[C@H]2N)OC[C@]1(C)O.CN[C@@H]1[C@@H](O)[C@@H](O[C@@H]2[C@@H](O)[C@H](O[C@H]3O[C@H]([C@@H](C)N)CC[C@H]3N)[C@@H](N)C[C@H]2N)OC[C@]1(C)O.CN[C@@H]1[C@@H](O)[C@@H](O[C@@H]2[C@@H](O)[C@H](O[C@H]3O[C@H]([C@@H](C)NC)CC[C@H]3N)[C@@H](N)C[C@H]2N)OC[C@]1(C)O [Gentamicine sulfate] | 0.0458 ± 0.00049 | 0.04643 ± 0.00025 | 0.0414 ± 0.00061 | 0.0505 ± 0.0026 | 0.0448 ± 0.00064 | 0.075 ± 0.001 | 0.134 ± 0.021 | 0.0693 ± 0.0051 | 0.21 ± 0.067 | 0.112 ± 0.0046 | 0.191 ± 0.13 | 0.0981 ± 0.037 | –
C[C@]12N[C@H](Cc3ccccc31)c1ccccc12 [Dizocilpine maleate] | 0.2374 ± 0.0019 | 0.286 ± 0.009 | 0.273 ± 0.0096 | 0.158 ± 0.014 | 0.123 ± 0.0042 | 0.134 ± 0.0024 | 0.179 ± 0.014 | 0.415 ± 0.059 | 0.179 ± 0.019 | 0.18 ± 0.012 | 0.4169 ± 0.0029 | 0.304 ± 0.01 | –
CCC(COC(=O)c1cc(OC)c(OC)c(OC)c1)(c1ccccc1)N(C)C (stereo not given) [Trimebutine] | 0.13 ± 0.0031 | 0.142 ± 0.012 | 0.151 ± 0.011 | 0.116 ± 0.0031 | 0.0716 ± 0.0024 | 0.101 ± 0.015 | 0.205 ± 0.033 | 0.245 ± 0.085 | 0.1665 ± 0.0014 | 0.191 ± 0.028 | 0.403 ± 0.0063 | 0.119 ± 0.0083 | –
CCN[C@@H](C)Cc1cccc(C(F)(F)F)c1 [Dexfenfluramine hydrochloride] | 0.23 ± 0.013 | 0.315 ± 0.0066 | 0.261 ± 0.0059 | 0.232 ± 0.027 | 0.174 ± 0.0053 | 0.158 ± 0.0058 | 0.235 ± 0.033 | 0.335 ± 0.083 | 0.189 ± 0.0055 | 0.246 ± 0.0058 | 0.412 ± 0.0093 | 0.351 ± 0.026 | –
C[C@]12CCC(=O)C=C1CC[C@@H]1[C@@H]2C(=O)C[C@]2(C)C(=O)CC[C@@H]12 [Adrenosterone] | 0.212 ± 0.0061 | 0.273 ± 0.015 | 0.245 ± 0.0058 | 0.163 ± 0.0036 | 0.131 ± 0.011 | 0.123 ± 0.0015 | 0.256 ± 0.03 | 0.445 ± 0.023 | 0.202 ± 0.007 | 0.225 ± 0.032 | 0.406 ± 0.014 | 0.2946 ± 0.0019 | –
CC(C)c1c(CN(C)C(C)Cc2ccccc2)n(C)n(-c2ccccc2)c1=O (stereo not given) [Famprofazone] | 0.219 ± 0.0093 | 0.279 ± 0.013 | 0.27 ± 0.014 | 0.154 ± 0.0078 | 0.131 ± 0.0042 | 0.154 ± 0.0085 | 0.425 ± 0.02 | 0.486 ± 0.087 | 0.202 ± 0.0043 | 0.236 ± 0.04 | 0.406 ± 0.0053 | 0.269 ± 0.0074 | –
C[C@@H]1CN([C@H]2CC[C@](C#N)(c3ccc(F)cc3)CC2)CC[C@]1(C(=O)O)c1ccccc1 [Levocabastine hydrochloride] | 0.215 ± 0.0053 | 0.274 ± 0.0041 | 0.271 ± 0.017 | 0.171 ± 0.011 | 0.154 ± 0.0044 | 0.154 ± 0.0047 | 0.212 ± 0.033 | 0.384 ± 0.03 | 0.192 ± 0.0051 | 0.265 ± 0.029 | 0.404 ± 0.017 | 0.321 ± 0.022 | –
CCCC(C)C1(CC)C(=O)NC(=O)NC1=O (stereo not given) [Pentobarbital] | 0.233 ± 0.0093 | 0.279 ± 0.016 | 0.255 ± 0.013 | 0.233 ± 0.019 | 0.203 ± 0.011 | 0.143 ± 0.0092 | 0.451 ± 0.018 | 0.399 ± 0.087 | 0.2 ± 0.01 | 0.265 ± 0.014 | 0.4 ± 0.018 | 0.369 ± 0.0053 | –
COc1ccc(C(CN(C)C)C2(O)CCCCC2)cc1 (stereo not given) [Venlafaxine] | 0.219 ± 0.015 | 0.301 ± 0.016 | 0.251 ± 0.01 | 0.185 ± 0.013 | 0.178 ± 0.0042 | 0.137 ± 0.0036 | 0.436 ± 0.066 | 0.459 ± 0.032 | 0.207 ± 0.0032 | 0.22 ± 0.016 | 0.415 ± 0.0048 | 0.338 ± 0.025 | –
